IL-1B inflam inh = inhibitors of inflammasome signaling (IL-1 beta secretion) | 4.7% of 360,000 active | activity change, % at 57.5 µM | THP-1 LPS/ATP IL-1B secretion, AlphaLISA, 16 h; stronger effect = lower value; in the data active = activity change below about -50%; inconclusive = mostly about -30% to -49%
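Secreted IL-1B measured by AlphaLISA bead assay after 16 h compound exposure of THP-1 cells; compounds (final up to 57.5 uM) added 1 h before LPS (250 ng/mL) and ATP (1.25 mM) stimulation; lower signal means less secretion.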
RORg inh = blocks mouse ROR gamma transcriptional activity; P51450; Drosophila S2 Gal4-RORgamma UAS-luciferase reporter, 20 h; Potency, µM (highest dose often 53.6 µM), most hits filed as inhibitors; 5.4% of 310,000 active; AID 2551; note: nearly all actives have a fitted effect of over 60% in size
Target sequence (P51450 whole entry, looked up, the tested form may be a part): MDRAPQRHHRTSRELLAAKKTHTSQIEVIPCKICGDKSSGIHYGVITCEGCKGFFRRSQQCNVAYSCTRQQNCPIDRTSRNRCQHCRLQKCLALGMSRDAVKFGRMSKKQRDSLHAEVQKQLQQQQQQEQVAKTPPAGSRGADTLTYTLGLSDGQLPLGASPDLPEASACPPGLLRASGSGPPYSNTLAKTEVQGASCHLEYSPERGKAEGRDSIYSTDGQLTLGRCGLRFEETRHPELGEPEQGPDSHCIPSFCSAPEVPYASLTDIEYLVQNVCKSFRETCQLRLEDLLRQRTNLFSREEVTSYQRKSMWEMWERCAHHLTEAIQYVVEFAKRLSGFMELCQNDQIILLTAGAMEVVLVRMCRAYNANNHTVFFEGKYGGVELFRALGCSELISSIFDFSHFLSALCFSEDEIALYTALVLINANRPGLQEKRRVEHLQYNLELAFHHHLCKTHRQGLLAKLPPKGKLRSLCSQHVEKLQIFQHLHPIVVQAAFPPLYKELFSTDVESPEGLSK
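A Gal4/UAS one-hybrid system in insect cells: metallothionein-promoter Gal4–ROR gamma fusion plus Photinus luciferase reporter. Copper sulfate 700 uM final, 20 hr ambient incubation, luminescent detection after 10 min with reagent.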
SW480 rereplic = induces DNA re-replication in SW480 colon adenocarcinoma cells; AID 624297; 1.8% of 340,000 active; SW480 DNA re-replication, Hoechst DNA content imaging, 48 h; Potency, µM (highest dose often 46.1 µM), actives largely listed as activators; note: nearly all actives have a fitted effect of over 55% in size
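Image-based DNA-content assay: after two days of treatment, nuclei were labelled with the DNA dye Hoechst and imaged, and hits were compounds raising the count of nuclei showing high fluorescence intensity.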
VP16 counter = inhibits Gal4-VP16 luciferase reporter, ROR gamma counter-screen; Drosophila S2 Gal4-VP16 UAS-luciferase, luminescence, 20 h; Potency, µM (highest dose often 53.6 µM), usual class: inhibitors; 3.5% of 310,000 active; AID 2546;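 note: Gal4-VP16 expression switched on by copper sulfate through the metallothionein promoter; nearly all actives have a fitted effect of over 50% in size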
MCF10A rerep = DNA re-replication induction in MCF 10a cells. MCF 10A DNA re-replication, Hoechst nuclear intensity, 48 h. Potency, µM (series often up to 46.1 µM), hits mostly activators. 2.9% of 350,000 active; note: nearly all actives have a fitted effect of over 50% in size
Hits are given with their value; i = inactive; ? = inconclusive; nt = no result shown; ! = a repeat was not active; [ ] = remark or other dose. Compounds with a hit are over-represented: about 11% of the library has one in this group of screens. Unless noted, calls come from the whole dose curve; as a rule, active = well fitted curve in the direction sought with a large enough effect; inconclusive = small, poorly fitted or top-dose-only effect, or another doubt; inactive = no such curve, though single readings can be large; an effect the other way counts as inactive or inconclusive.

SMILES	IL-1B inflam inh	RORg inh	SW480 rereplic	VP16 counter	MCF10A rerep
C=CCN(CC=C)CC(O)Cn1c2ccccc2c2ccccc21 (configuration not stated)	-73.9	i	i	i	i
S=c1[nH]nc(-c2ccccc2)n1/N=C/c1cccc(Br)c1	i	7.1µM	i	7.1µM	i
CN(Cc1ccccc1)C(=O)CSc1nc2ccccc2c(=O)n1Cc1ccco1	-71	i	i	?	?
COc1cc(C)ccc1OCc1cc(C(=O)N2CCN(C3CCCCC3)CC2)no1	i	i	i	?	?
Cc1ccc(S(=O)(=O)c2c(C)nn(C(C)(C)C)c2OC(=O)c2cccs2)cc1	i	?	i	i	18.4µM
CCc1cccc(NC(=O)COC(=O)CSc2ccc(C)cc2)c1	i	nt	nt	nt	nt
COc1ccc(-c2oc3ccccc3c(=O)c2O)cc1	nt	?	nt	i	nt
O=P(CCCCCCCCCP(=O)(c1ccccc1)c1ccccc1)(c1ccccc1)c1ccccc1	-103.6	?	i	?	?
CNNC(=S)NCCC1=CCCCC1	i	?	i	?	i
CS(=O)(=O)c1ccc(-c2sc3ccccc3c2C(=O)N2CCN(c3ccc(F)cc3)CC2)cc1	i	nt	i	nt	i
Cc1cc(N2CCN(C(=O)c3[nH]c(C(F)(F)F)nc3-c3ccccc3)CC2)c2ccccc2n1	i	nt	nt	nt	nt
CNc1nc(-c2ccc3c(c2)CCN3C(=O)c2cccc(F)c2)cs1	?	i	14.6µM	i	i
Cc1ccc2nc(-c3ccc(O)cc3)c(Nc3ccc4c(c3)OCCO4)n2c1	i	i	i	i	i
CCOC(=O)c1c(NC(=O)CCc2ccc(CC)o2)sc(C)c1C	i	i	i	i	i
CCn1c(O)c(/C=N/N=C/c2ccccc2)c2ccc(C3=NNC(=O)CC3)cc21	?	i	i	i	16.4µM
CN(C)CCCn1c(=S)[nH]c2sc3c(c2c1=O)CCCC3	?	14.1µM	i	?	i
O=C(Nc1ccccc1)N1CC[C@@]2(CCCN(C(=O)c3cccc(F)c3)C2)C1	nt	i	nt	i	nt
COCCCNCCC(CCC(C)C)c1ccc2c(c1)OCO2 (configuration not stated)	-70	i	i	i	i
CC(O)CNc1ncnc2nc[nH]c12 (configuration not stated)	i	i	i	i	i
Cn1c(=O)c2c(nc(CN3CCc4ccccc4C3)n2CCCO)n(C)c1=O	i	i	i	i	?
CCCC(=O)NC(=S)Nc1ccccc1C(F)(F)F	i	7.94µM	i	?	i
COc1ccc(-c2cc3c(=O)n(CC(=O)NCCCN4CCC(Cc5ccccc5)CC4)ncn3n2)cc1	i	i	5.8µM	i	i
COc1ccc(Br)cc1/C=N/Nc1ccccn1	i	?	?	?	23µM
COc1ccc(F)cc1S(=O)(=O)n1nc(C)cc1C	i	i	i[1.84 µM]	i	?
O=C(Nc1ccc2c(c1)OCO2)C1Cc2c(-c3ccc(Cl)cc3)ccnc2O1 (configuration not stated)	-53.1	nt	nt	nt	nt
SMILES	IL-1B inflam inh	RORg inh	SW480 rereplic	VP16 counter	MCF10A rerep
Nc1ccc(-n2nc3ccccc3n2)cc1	i	nt	?	nt	23.1µM
CCOC(=O)CC(CC(C)=O)C(=O)OCC (configuration not stated)	nt	i	nt	i	nt
Nc1cc([N+](=O)[O-])ccc1O	i	i	i	13µM!	i
COC(=O)c1ccc(/C=C2/SC(=S)N(CCCC(=O)Nc3ccc(O)cc3)C2=O)cc1	?	i	?	i	?
CCCSc1nnc(NC(=O)c2nc(SC)ncc2Cl)s1	i	12.6µM	i	i	i
N#C/C(=C(/O)CSc1nnc(Cc2cccs2)n1C1CCCCC1)c1nc2ccccc2[nH]1	i	i	18.4µM	i	?
c1ccc(-c2sc3ccccc3c2-c2ccc(OCCN3CCCC3)cc2)cc1	?	nt	4.6µM	nt	i
COc1cc2c(cc1OC)CN(CCOc1ccc(Br)cc1)CC2	i	i	i	i	i
Cc1cc(Cl)c(S(=O)(=O)N2CCN(c3ccc(F)cc3)CC2)cc1OCC(=O)NC1CCCCC1	-75	i	i	i	i
COc1ccc(CNn2c(-c3cccs3)nc3ccccc3c2=O)cc1OC	-78.5	i	?	i	?
CO[C@H]1[C@H](O[C@H]2O[C@@H](C)[C@@H](O[C@@H]3C[C@](C)(O)[C@H](OC(=O)CC(C)C)[C@H](C)O3)[C@@H](N(C)C)[C@@H]2O)[C@@H](CC=O)C[C@@H](C)[C@@H](O)/C=C\C=C/C[C@@H](C)OC(=O)C[C@H]1OC(C)=O	nt	i[2.98 µM]	i	i	i
O=C(N/N=C/c1ccco1)c1cc(-c2ccc3ccccc3c2)n[nH]1	-67	?	23µM	?	7.9µM
COc1ccc(NC(=O)c2nc[nH]c2C(=O)N[C@@H](C)C(=O)OC(C)(C)C)cc1	i	11.2µM	i	?	i
c1cc(-c2cc3nc(NC4CCCCC4)ccn3n2)ccc1OCCN1CCOCC1	-76.4	nt	nt	nt	nt
Cc1cc2cc3c(C)cc(=O)oc3c(C)c2o1	i	i	i	i	i
COc1cc(CNc2ccc3[nH]c(=O)[nH]c3c2)cc(Br)c1OCC(=O)NC(C)(C)C	-68	i	i	i	i
O=C(Nc1ccn(Cc2ccc(Cl)cc2)n1)c1ccc2c(c1)OCO2	i	i	i	i	i
COC(=O)c1cc(C#N)c(N2CCN(C)CC2)nc1C	i	i	i	i	21µM
CCCCNC(=O)C1(C)CCC(=O)N1c1cc(C(C)(C)C)nn1C (configuration not stated)	i	nt	nt	nt	nt
CC(=O)Nc1nnc([N+](=O)[O-])s1	i	nt	nt	nt	nt
CCCCCc1cc(=O)oc2c(C(CCN3CCCC(C)C3)c3ccc(OC)cc3)c(OC)cc(OC)c12 (configuration not stated)	-54	i	?	i	i
COc1ccccc1/C=N/NC(=O)NC12CC3CC(CC(C3)C1)C2	i	i	i	i	?
C=CCN1C(=O)C(Cc2ccc(OC)cc2)S/C1=N\N=C\c1cccs1 (configuration not stated)	i	i	i[9.22 µM]	i	i
CCN(CC)C(=O)c1cccc(-c2csc(C(NC(C)=O)c3cccc(OC)c3)n2)c1 (configuration not stated)	i	nt	nt	nt	nt
COc1cccc(CNc2ccc(N3CCCCC3)cc2)c1OC	i	?	?	?	?
COCCn1cnc2c(c1=O)c1nc3ccccc3nc1n2/N=C/c1cccc(OC)c1	i	i	?	?	?
NC(=O)CCn1cnc2ccccc21	i	i	i	i	i
Cc1cc(=O)n2c3ccccc3n(CC(O)CN3CCC(C)CC3)c2c1C#N (configuration not stated)	i	i	1.3µM	i	i

Screening data as filed in PubChem.
